# Data reported in PubChem BioAssay (NCI).
# “And” between values parts separate entries of the source, which are not always exact repeats. Equal entries are not always repeated. The panel holds about 83,000 compounds, 20% with a hit somewhere; the sample as a whole holds those more often.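 For each line, cells grew in 96-well plates with the test compound present at a single concentration for 48 hours.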 Unmarked numbers belong to inactive results. The source made the active and inactive calls. Where a SMILES comes first, the peptide text is derived from it. [ ]: non-standard residue; d: D form. ξ: configuration not given here. ξV = CC(C)C(N)C(=O)O
# Test system: BT-549 breast
# Test: NCI-60 one-dose screen, 48 h (100 = growth as untreated, 0 = no growth, -100 = all killed)
# Conditions: 0.0025 µM
# Procedure: Growth inhibition of the BT-549 human tumor cell line is measured as a screen for anti-cancer activity. Cells are grown in 96 well plates and exposed to the test compound for 48 hours. Compounds are tested at a single concentration, which is 10^-5 M for most compounds. The reported endpoint is percent growth (GI% or GIPRCNT), where numbers from 0 - 100% represent growth inhibition, and numbers from -100% - 0 represent cell death. For example, a value of 40 represents 60% growth inhibition. A value of 0 means no net growth occurred over the course of the experiment. A value of -40 indicates 40% of cells at the beginning of the experiment died by the end of the experiment. A value of -100 means all cells are dead at the end of the experiment.
# NCI-60 Human Tumor Cell Lines Screen was performed using the standard one-dose NCI protocol, which is described in more detail at https://dtp.cancer.gov/discovery_development/nci-60/default.htm.
# Compounds with GIPRCNT values below 10 were considered active. Activity score was based on GIPRCNT using the following formula: […]
# Score is 0 for GIPRCNT values of 100 or above, 50 for GIPRCNT values of 0, and 100 for GIPRCNT values of -100.
row,SMILES,growth [%]
1,COc1cccc2c1C(=O)c1c(O)c3c(c(O)c1C2=O)C[C@@](O)(C(=O)CO)C[C@@H]3OC1CC(N)C(O)C(C)O1 (stereo not given in full),81.9

# Same assay, conditions: 1 µM
row,SMILES,growth
1,COc1cccc2c1C(=O)c1c(O)c3c(c(O)c1C2=O)C[C@@](O)(C(=O)CO)C[C@@H]3OC1CC(N)C(O)C(C)O1 (stereo not given in full),5.17% (active)

# Same assay, conditions: 2.5 µM
row,SMILES,growth [%]
1,COc1cccc2c1C(=O)c1c(O)c3c(c(O)c1C2=O)C[C@@](O)(C(=O)CO)C[C@@H]3OC1CC(N)C(O)C(C)O1 (stereo not given in full),65.6

# Same assay, conditions: 10 µM
row,SMILES,growth
1,Oc1ccc(N=Nc2ccccn2)c(O)c1,36.6%
2,COc1cccc2c1C(=O)c1c(O)c3c(c(O)c1C2=O)C[C@@](O)(C(=O)CO)C[C@@H]3OC1CC(N)C(O)C(C)O1 (stereo not given in full),-59.2% (active)
3,O=C(/C=C/c1cccnc1)c1ccccc1,103%
4,COc1cccc2c1C(=O)c1c(O)c3c(c(O)c1C2=O)C[C@@](O)(C(C)=O)C[C@@H]3OC1CC(N)C(O)C(C)O1 (stereo not given in full),-70.9% (active)
5,CC(C)C(NC(=O)CN)C(=O)O (stereo not given) (H-Gly-[ξV]-OH),83.4% and 116%
6,CC[N+](CC)=c1ccc2nc3c(cc(N)c4ccccc43)oc-2c1,-53.4% (active)
7,NC(=O)SCC(=O)NNc1ccccc1,113%
8,CCCCCCCCCCCC[N+](C)(C)Cc1ccccc1,-21.1% (active)
9,OC(CN1CCCC2CCCCC21)c1cc2ccccc2c2ccccc12 (stereo not given),46%
10,O=C(O)COc1ccc(OCC(=O)O)cc1,20.9%
11,OCC1OC(n2cnc3c(=S)nc[nH]c32)C(O)C1O (stereo not given),105% and 66.2%
12,CCC(C)(C)c1cc(O)c(C(C)(C)CC)cc1O,10.7%
13,NC1=C(Cl)C(=O)c2ccccc2C1=O,82.7%
14,OCC(O)C(O)C(O)C(/C=N/Nc1ccccc1)=N/Nc1ccccc1 (stereo not given),88.9%
15,CC(=O)Nc1cc(C)ccc1C,112%
16,CC1=CC(C)=Nc2ccc(Cl)cc2N1,108%
17,O=c1ccn(C2CC(O)C(COC(c3ccccc3)(c3ccccc3)c3ccccc3)O2)c(=O)[nH]1 (stereo not given),84.2%
18,NNc1ccc2ccccc2c1,96.4%

row,SMILES,growth
1,O=[N+]([O-])C1=C(c2ccccc2)SC=C(c2ccccc2)S1,55.3%
2,Cc1nc(N=C(N)N)nc2ccc3ccccc3c12,13.7%
3,Cc1cc(NS(=O)(=O)c2ccc(N=Nc3cc(N=Nc4ccc(S(=O)(=O)Nc5cc(C)nc(C)n5)cc4)c4c(NC(=O)C(Cl)Cl)cccc4c3OC(=O)C(Cl)Cl)cc2)nc(C)n1 (tested in a mixture with another compound),111% and 99.7%
4,O=C1C=C(O)c2ccccc2C1=O.[Ag],115%
5,O=C(Nc1ccc(C(=O)O)c(O)c1)c1ccccc1,104%
6,CCCC1CCC(=C2C(=O)CCC2=O)O1 (stereo not given),86.3% and 106%
7,CCN1/C(=C/C=C/C=C/c2sc3ccccc3[n+]2CC)Sc2ccccc21,-42.3% (active)
8,CCO/C=C1\SC(=S)N(c2cccc(O)c2)C1=O,93.8%
9,COc1c(O)cc2oc3cc(O)c(CC=C(C)C)c(O)c3c(=O)c2c1CC=C(C)C,105%
10,Nc1ccc2cc3ccc(N)cc3nc2c1,95.9% and 69.1%
11,CN1CCN(CCCN2c3ccccc3Sc3ccc(C(F)(F)F)cc32)CC1,70.6%
12,Clc1ccc(/C=C/c2ccccn2)c(Cl)c1,88.4%
13,COC(=O)C1=COC(C)C2C[n+]3ccc4c([nH]c5ccccc54)c3CC12 (stereo not given),107% and 102%
14,CSC1SCC2C(=O)N(C)C(C(C)C)C(=O)OCC(NC(=O)c3cnc4ccccc4n3)C(=O)NC(C)C(=O)N(C)C1C(=O)N(C)C(C(C)C)C(=O)OCC(NC(=O)c1cnc3ccccc3n1)C(=O)NC(C)C(=O)N2C (stereo not given),-48.3% (active)
15,NNc1c2ccccc2nc2ccccc12,43.8%
16,Clc1cc(Cl)c(Cl)nn1,82.8%
17,CCCCCC(C)c1ccc(O)c(C)c1 (stereo not given),99.7%
18,O=C(C(=Cc1ccccc1)C(=O)c1ccccc1)c1ccccc1,66% and 103%

# Same assay, conditions: 100 µM
row,SMILES,growth [%]
1,O=c1ccn(C2CC(O)C(COC(c3ccccc3)(c3ccccc3)c3ccccc3)O2)c(=O)[nH]1 (stereo not given),13.9
